Assays:
Type in all cases: functional
[1] = biological target: Solute carrier family 2, facilitated glucose transporter member 1 (Homo sapiens) (UniProt P11166); experiment: ST_JUDE_LEISH: Cytotoxicity at 2uM final concentration against transgenic Leishmania Mexicana promastigotes LmGLUT1 that are glucose transport deficient and complemented with the human glucose transporter GLUT1. Activity is measured by DNA content using SYBR green in vitro
[2] = biological target: Hexose transporter 1 (Plasmodium falciparum) (UniProt O97467); experiment: ST_JUDE_LEISH: Cytotoxicity at 2uM final concentration against transgenic Leishmania Mexicana promastigotes LmPfHT that are glucose transport deficient and complemented with the Plasmodium falciparum hexose transporter. Activity is measured by DNA content using SYBR green in vitro
[3] = biological target: Glucose transporter (Leishmania mexicana) (UniProt O61059); experiment: ST_JUDE_LEISH: Cytotoxicity at 2uM final concentration against transgenic Leishmania Mexicana promastigotes LmGT2 that are glucose transport deficient and complemented with the L. Mexicana glucose transporter 2. Activity is measured by DNA content using SYBR green in vitro

Sequence of Solute carrier family 2, facilitated glucose transporter member 1 (Homo sapiens) (P11166 whole entry): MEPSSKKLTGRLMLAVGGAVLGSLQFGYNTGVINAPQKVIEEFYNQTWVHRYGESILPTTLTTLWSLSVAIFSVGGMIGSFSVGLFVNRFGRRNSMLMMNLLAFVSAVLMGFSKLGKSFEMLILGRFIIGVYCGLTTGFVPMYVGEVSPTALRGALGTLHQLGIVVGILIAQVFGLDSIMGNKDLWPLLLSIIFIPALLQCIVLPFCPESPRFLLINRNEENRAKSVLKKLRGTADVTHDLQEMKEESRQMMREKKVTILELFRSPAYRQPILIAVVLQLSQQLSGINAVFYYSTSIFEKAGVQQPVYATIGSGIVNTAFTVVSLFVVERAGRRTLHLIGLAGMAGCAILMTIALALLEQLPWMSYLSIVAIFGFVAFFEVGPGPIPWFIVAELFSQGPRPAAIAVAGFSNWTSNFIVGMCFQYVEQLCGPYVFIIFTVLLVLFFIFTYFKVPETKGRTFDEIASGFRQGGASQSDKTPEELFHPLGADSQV

| SMILES | inhibition [1] [%] | inhibition [2] [%] | inhibition [3] [%] |
| --- | --- | --- | --- |
| COc1ccc2nc(C)cc(Nc3ccc(Oc4ccc5ccccc5c4)c(Cl)c3)c2c1 | 7.14 | 7.63 | 1.45 |
| CC(C)c1ccc(S(=O)(=O)N(c2ccc3c(c2)OCO3)C2CCN(Cc3ccccc3)C2)cc1 (stereo not drawn) | -0.01 | -0.17 | 0.98 |
| CCOc1ccc(Br)cc1/C=C/C(=O)Nc1ccc(C2CCN(C)CC2)cc1 | 9.52 | 7.2 | 5.47 |
| CC(C)(C)OC(=O)NCc1ccc(Nc2nnc(-c3ccc(OCC(=O)NCc4ccc(C(C)(C)C)cc4)c([N+](=O)[O-])c3)o2)cc1 | 2.12 | 1.65 | -0.53 |
| CC(C)(C)C(=O)Nc1c(-c2cc(=O)oc3cc4c(cc23)CCC4)oc2ccccc12 | 4.02 | 4.1 | 5.42 |
| O=C(Nc1ccccc1F)NC1CCN(c2ccnc(Nc3ccc(F)cc3)n2)CC1 | 2.94 | 2.19 | 0.02 |
| O=S(=O)(Nc1ccc(CCN2CCC(N3CCCCC3)CC2)cc1)c1ccc(Cl)cc1 | 1.32 | 2.6 | 2.94 |
| CN(C)CCOc1cc(NC(=O)/C=C/c2cccc3ccccc23)ccc1I | 10.4 | 8.1 | 8.23 |
| CC12CN3CC(C)(CN(C1)C3c1cc(Br)ccc1O)C2O (stereo not drawn) | -3.78 | -1.64 | 4.22 |
| Cc1ccc(C2CCN(CCCCNC(=O)c3ccc(NC(=O)c4ccc(Cl)cc4)cc3)CC2)c(C)c1 | -0.93 | -0.75 | -0.85 |
| O=C(CCC1CCCCC1)NCCNc1cccc2ccccc12 | -0.06 | -0.34 | -3.97 |
| O=C(Nc1ccccc1-c1nc2ccccc2s1)C(Cl)(Cl)Cl | 0.49 | 1.24 | 0.54 |
| COc1ccc2nccc([C@@H](O)CN3CCC(NC(=O)C(c4ccsc4)N4CCN(c5ccccc5)CC4)CC3)c2c1 (stereo partly drawn) | 4.17 | 3.07 | 1.54 |
| CCCCCCN1CCCN(Cc2ccc(C(=O)Nc3ccc(C(C)C)cc3)cc2)CC1 | 5.84 | 7.26 | 4.28 |
| CNCCNc1nccc(N2CCc3ncnc(Nc4ccc(OCc5cccc(F)c5)c(Cl)c4)c3C2)n1 | 3.85 | 5 | 2.3 |
| CN(C(=O)Nc1ccc(C(F)(F)F)cc1)C1CCN(CCCCCNC(=O)/C=C/c2ccc(Cl)c(Cl)c2)CC1 | 4.18 | 2.6 | 0.47 |

Source: ChEMBL document CHEMBL3433997, “St. Jude Leishmania screening dataset” (2016)
